# Screens from PubChem.
# PLC-beta3 inh = human PLC-beta3 inhibitors, primary screen, biochemical, fluorescence; 1-phosphatidylinositol 4,5-bisphosphate phosphodiesterase beta-3 (Homo sapiens), Q01970; 370,000 tested, 0.18% active; inhibition, % at 12.2 µM; Purified PLC-beta3, fluorogenic substrate; in the data active = inhibition above about 11%;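 also: 0% = median of compound wells on plate and 100% = full blocker control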
# Target sequence (Q01970 whole entry, looked up): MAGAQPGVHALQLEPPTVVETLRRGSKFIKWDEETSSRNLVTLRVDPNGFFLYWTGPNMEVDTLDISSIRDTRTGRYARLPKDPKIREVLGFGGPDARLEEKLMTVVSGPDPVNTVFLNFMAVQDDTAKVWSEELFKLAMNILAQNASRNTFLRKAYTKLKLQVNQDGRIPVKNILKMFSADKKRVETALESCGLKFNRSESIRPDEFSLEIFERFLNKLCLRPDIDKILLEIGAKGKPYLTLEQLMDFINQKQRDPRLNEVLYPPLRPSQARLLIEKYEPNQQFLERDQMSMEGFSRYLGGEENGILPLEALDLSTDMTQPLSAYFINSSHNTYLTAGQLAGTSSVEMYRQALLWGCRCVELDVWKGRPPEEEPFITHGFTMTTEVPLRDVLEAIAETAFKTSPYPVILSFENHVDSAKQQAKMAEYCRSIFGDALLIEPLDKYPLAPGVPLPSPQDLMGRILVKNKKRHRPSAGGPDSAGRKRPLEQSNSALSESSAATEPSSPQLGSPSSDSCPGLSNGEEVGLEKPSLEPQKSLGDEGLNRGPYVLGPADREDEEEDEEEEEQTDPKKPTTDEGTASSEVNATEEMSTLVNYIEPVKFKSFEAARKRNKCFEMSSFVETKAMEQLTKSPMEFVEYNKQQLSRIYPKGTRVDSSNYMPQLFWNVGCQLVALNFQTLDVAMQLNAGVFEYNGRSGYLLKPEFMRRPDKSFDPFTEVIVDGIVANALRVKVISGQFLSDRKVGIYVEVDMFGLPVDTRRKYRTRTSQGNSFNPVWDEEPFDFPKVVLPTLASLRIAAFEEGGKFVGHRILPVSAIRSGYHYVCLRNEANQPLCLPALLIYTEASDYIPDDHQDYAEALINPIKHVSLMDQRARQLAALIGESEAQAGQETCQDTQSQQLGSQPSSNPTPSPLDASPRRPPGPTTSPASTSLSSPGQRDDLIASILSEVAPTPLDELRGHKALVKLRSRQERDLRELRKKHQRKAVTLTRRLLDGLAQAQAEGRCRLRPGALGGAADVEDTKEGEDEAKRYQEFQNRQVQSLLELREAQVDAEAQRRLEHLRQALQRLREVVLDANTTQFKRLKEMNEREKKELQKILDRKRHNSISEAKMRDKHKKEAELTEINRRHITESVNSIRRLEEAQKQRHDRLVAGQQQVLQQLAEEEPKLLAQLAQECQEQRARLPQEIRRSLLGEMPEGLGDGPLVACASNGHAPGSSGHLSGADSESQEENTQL
# PLC-gamma1 inh = PLC-gamma1 enzyme inhibitors, primary screen, biochemical, fluorescence, purified enzyme; 1-phosphatidylinositol 4,5-bisphosphate phosphodiesterase gamma-1 (Homo sapiens), P19174; fluorogenic substrate; inhibition, % at 12.2 µM; 370,000 tested, 0.84% active; AID 720700, 2013; in the data active = inhibition above about 9.5%
# sPLA2-III inh = human group III sPLA2 inhibitors, primary screen, biochemical, QFRET, BODIPY PC-A2 liposome substrate; QFRET BODIPY PC-A2 liposome hydrolysis, fluorescence; inhibition, % at 12.2 µM; 370,000 tested, 0.56% active; AID 743126, 2013;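 active = inhibition above mean plus 3 SD of compounds lying within the high and low control bounds, cut at about 19% in these data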;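 also: 0% = median of test compound wells and 100% = no enzyme DMSO wells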
# ADAM17 inh = ADAM17 inhibitors, primary screen, biochemical, QFRET; inhibition, % at 6.95 µM; recombinant ADAM17, EDANS/DABCYL FRET peptide cleavage; 370,000 tested, 0.83% active;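 active = inhibition above the mean of compounds lying between control limits plus 3 SD, set per campaign, cut at about 8.5% in these data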;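 also: 0% = DMSO-only wells as the low control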
# ADAM10 inh = human ADAM10 inhibitors, primary screen, biochemical, QFRET, HTS; Disintegrin and metalloproteinase domain-containing protein 10 (Homo sapiens), O14672; recombinant ADAM10, EDANS/DABCYL FRET peptide cleavage, 3 h; inhibition, % at 7 µM; 370,000 tested, 0.62% active;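 active = inhibition above a per-campaign cutoff equal to the mean of compounds falling between control-based bounds plus 3 SD, cut at about 20% in these data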;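 also: 0% = DMSO wells while the 100% control is not disclosed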
# proKLK7 act = proKLK7 zymogen activators, primary screen, biochemical, fluorescence intensity. Kallikrein-7 (Homo sapiens), P49862. purified proKLK7, EDANS-DABCYL substrate fluorescence; 100% is mature enzyme control, 0% vehicle. activation, % at 7 µM. 370,000 tested, 0.9% active. AID 652039, 2013;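 active = activation above the mean of all tested compounds plus 3 SD, computed per campaign excluding outliers beyond control limits, cut at about 13% in these data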
# ADAM10 confirm = human ADAM10 inhibitors, confirmation, biochemical, QFRET, triplicate | AID 743208, 2013 | shares compounds with ADAM10 inh | 2,100 tested, 1% active | inhibition, % at 6.95 µM | ADAM10 QFRET peptide cleavage, EDANS fluorescence;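 active = inhibition above about 20% chosen separately for each screening run, limit read from the data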;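 also: 0% = DMSO wells and 100% = marimastat wells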
# ADAM17 counter = ADAM17 inhibitors, counter-screen for ADAM10 exosite inhibitor project, biochemical, QFRET, high throughput; shares compounds with ADAM10 inh; ADAM17 QFRET peptide cleavage, EDANS fluorescence; inhibition, % at 6.95 µM; AID 743214, 2013; 2,100 tested, 0.5% active;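 active = mean triplicate inhibition above the solvent-only control wells' mean plus 3 SD, cut at about 12% in these data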;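 also: 0% = DMSO wells and 100% = marimastat wells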
# ADAM10 counter = ADAM10 inhibitors, counter-screen for ADAM17 exosite inhibitor project, biochemical, FRET, human ADAM10; shares compounds with ADAM17 inh; recombinant ADAM10, EDANS/DABCYL FRET peptide cleavage, 3 h; inhibition, % at 6.95 µM; 2,900 tested, 47% active;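 active = mean inhibition over the triplicate runs exceeds the activity threshold set in the earlier primary screen, cut at about 20% in these data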;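 also: 0% = DMSO wells and 100% = marimastat wells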
# ADAM17 confirm = ADAM17 inhibitors, hit retest, confirmation, biochemical, QFRET peptide cleavage; recombinant ADAM17, EDANS/DABCYL QFRET peptide cleavage; shares compounds with ADAM17 inh; 2,900 tested, 65% active; inhibition, % at 6.95 µM;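 active = mean inhibition across replicates above the hit cutoff set in the primary screen, cut at about 8.5% in these data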;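 also: 0% = DMSO wells and 100% = marimastat wells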
# * = called active by the depositor; . = not tested or not shown; ! = a repeat was not active. A selection: hits, their analogues and other compounds. The true share with any hit is near 3.4%.
SMILES,PLC-beta3 inh,PLC-gamma1 inh,sPLA2-III inh,ADAM17 inh,ADAM10 inh,proKLK7 act,ADAM10 confirm,ADAM17 counter,ADAM10 counter,ADAM17 confirm
CCc1ccc(NC(=O)C2CCN(S(=O)(=O)c3ccc4c(c3)NC(=O)C(C)S4)CC2)cc1 (stereo unspecified),-2,7,-26,14*,26*,0,1,0,21*,11*
COc1ccc(-n2c(SCC(=O)Nc3cc(C)c(NC(=O)c4ccccc4)cc3OC)nnc2-c2ccco2)cc1,2,7,-8,12*,24*,0,5,5,19,8.7*
CN(C)S(=O)(=O)c1cccc(NC(=O)CSc2nc3ccccc3n2-c2ccccc2)c1,-4,0,-35,10*,20*,0,7,2,24*,13*
COC(=O)C1=C(C)N(Cc2cccc(C(F)(F)F)c2)C(=NCc2ccc3c(c2)OCO3)NC1c1ccccc1 (stereo unspecified),1,1,-4,-1,-4,1,.,.,.,.
COc1ccc(Nc2nc(N)nc(CSC(=S)N3CCN(c4ccccc4)CC3)n2)cc1,3,3,-16,12*,23*,-1,7,3,26*,14*
CCOC(=O)c1oc2ccc3c(c2c1C)C(=O)CC1(CCN(C(=O)OCC)CC1)O3,-11,-12,-2,-11,-32,0,.,.,.,.
O=S(=O)(/N=C(/Nc1ccc(Cl)c(S(=O)(=O)Nc2ccccc2Cl)c1)c1ccc(F)cc1)c1ccccc1,3,5,-43,12*!,22*!,0,7,2,36*,18*
COc1cc(NC(=O)c2cnc(N)s2)cc(C(=O)Nc2cccc(C(F)(F)F)c2)c1,-7,0,-31,9.8*!,20*!,0,6,2,22*,14*
Cc1ccccc1N=C1SC(CC(=O)Nc2ccc3ccccc3c2)C(=O)N1Cc1ccccn1 (stereo unspecified),8,6,-35,15*,39*,-1,11,3,37*,22*
O=S(=O)(Nc1ccccc1)c1ccc(Oc2ncc(C(F)(F)F)cc2Cl)cc1,0,-4,-28,12*,29*,0,5,2,35*,19*
Nc1[nH]c(C(=O)c2ccc(Br)cc2)c(-c2ccc3ccccc3c2)c1C(=O)NCCc1c[nH]c2ccccc12,-11,-6,-10,1,-13,0,.,.,.,.
CC(=O)N1c2ccc(S(=O)(=O)N3CCC(C(=O)N4CCN(c5cc(Cl)ccc5C)CC4)CC3)cc2CC1C (stereo unspecified),-3,9,-12,18*,23*,1,7,1,30*,17*
